The record followed here is PubChem BioAssay.

What all share (test): BK channel mutant inhibitors and activators – cell-based, U2OS BacMam, thallium flux, beta subunits, selectivity assay, profiling panel (AID 1259406);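 note: initial slope of Thallos dye fluorescence rise after thallium is added; log ratio against the mean of 0.3% DMSO vehicle wells on the same plate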
Experiment [1] concerns F380Y. The note with it: U2OS BacMam BK variants, at 30 µM.
Experiment [2] deals with F380Y/beta1. The following applies: U2OS BacMam BK variants, at 30 µM.
The test system of experiment [3] is F380Y/beta2Delta. The following applies: U2OS BacMam BK variants, at 30 µM.
Experiment [4] relates to F380Y/beta4. The note with it: U2OS BacMam BK variants, at 30 µM.
Experiment [5] has as its target Calcium-activated potassium channel subunit alpha-1 (Homo sapiens) + Leucine-rich repeat-containing protein 26 (Homo sapiens) (UniProt Q12791+Q2I0M4). The following applies: U2OS BacMam BK variants, F380Y/Slo1WT/gamma1, at 30 µM.
Experiment [6] has as its system R275C. The note with it: U2OS BacMam BK variants, at 30 µM.
For experiment [7], the system named is R275C/beta1. The following applies: U2OS BacMam BK variants, at 30 µM.
Experiment [8] concerns R275C/beta2Delta. The note with it: U2OS BacMam BK variants, at 30 µM.
Experiment [9] relates to R275C/beta4. The following applies: U2OS BacMam BK variants, at 30 µM.
Experiment [10] has as its system R275C/Slo1WT/beta2. The note with it: U2OS BacMam BK variants, at 30 µM.

Values without a mark were called inactive. The source made the active and inactive calls.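 Rule for the calls: active = thallium flux through the channel raised or lowered by more than 3 SD from vehicle-only wells, actives on both sides; inactive = the rest.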

Calcium-activated potassium channel subunit alpha-1 (Homo sapiens) + Leucine-rich repeat-containing protein 26 (Homo sapiens), sequence (Q2I0M4 whole entry, looked up, one chain of several): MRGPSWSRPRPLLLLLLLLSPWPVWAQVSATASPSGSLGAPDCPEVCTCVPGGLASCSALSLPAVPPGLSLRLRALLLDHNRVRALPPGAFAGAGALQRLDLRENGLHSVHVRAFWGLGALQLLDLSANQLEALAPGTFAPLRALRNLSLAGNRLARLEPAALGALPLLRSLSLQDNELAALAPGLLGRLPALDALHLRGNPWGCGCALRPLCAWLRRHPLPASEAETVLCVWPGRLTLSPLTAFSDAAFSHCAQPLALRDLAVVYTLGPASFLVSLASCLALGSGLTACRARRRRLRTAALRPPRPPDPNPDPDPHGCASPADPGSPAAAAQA

Take `Cc1onc(-c2ccccc2)c1N1C(=O)CCN(C(C)C)C1=O`: the log fold change Tl+ flux is -0.0312 in experiment [1]; -0.00917 in [2]; -0.0373 in experiment [3]; -0.00603 in [4]; -0.0319 in [5]; -0.0915 (active) in experiment [6]. The log fold change Tl+ flux is 0.0435 in experiment [7], -0.0125 in experiment [8], -0.0122 in experiment [9] and 0.000512 in experiment [10].
Turning to `O=C(ON(C(=O)c1ccc(F)cc1)C1C2CC3CC(C2)CC1C3)c1ccc(F)cc1` (stereo not given), the log fold change Tl+ flux in experiment [1] was 0.0231; in experiment [2], -0.0234; in [3], 0.00474; in experiment [4] it was 0.0374; in experiment [5], 0.0901; in experiment [6] it was 0.0436. The log fold change Tl+ flux in experiment [7] is -0.0159; in experiment [8] it was 0.00798; in experiment [9], 0.0539; in [10] it was 0.0295.
As to `NC(=NOC(=O)Nc1cccc(Cl)c1)c1ccno1`, the log fold change Tl+ flux in [1] was -0.00531; in [2], 0.0032; in experiment [3], 0.0232; in [4], 0.000547; in experiment [5] it was 0.0155; in experiment [6], -0.025. The log fold change Tl+ flux was -0.0193 in experiment [7], 0.00772 in [8], 0.0126 in experiment [9] and 0.0133 in [10].
As for `CC(=O)Nc1ccc(OCC(=O)N2CCN(c3ncc(C(F)(F)F)cc3Cl)CC2)cc1`, the log fold change Tl+ flux in experiment [1] was 0.046; in [2], 0.0214; in [3], 0.00987; in experiment [4], 0.125 (active); in experiment [5], 0.039; in experiment [6], 0.0368. Also, the log fold change Tl+ flux is 0.00256 in experiment [7], 0.0353 in experiment [8], 0.0246 in [9] and 0.0473 in experiment [10].
Turning to `FC(F)(F)COc1ccc(-c2nnc(SCc3ccccc3C(F)(F)F)o2)cn1`, the log fold change Tl+ flux is 0.00456 in experiment [1]; -0.0223 in experiment [2]; -0.0257 in experiment [3]; -0.0497 in [4]; -0.0179 in experiment [5]; -0.0108 in experiment [6]. In addition, the log fold change Tl+ flux in experiment [7] is 0.0313; in experiment [8], -0.0204; in experiment [9], 0.0273; in experiment [10], 0.0157.
With `O=C(CN1c2ccccc2Sc2ccccc21)NN=Cc1ccco1`, the log fold change Tl+ flux in experiment [1] is 0.028; in [2] it was 0.0239; in [3], -0.0113; in experiment [4], -0.113 (active); in experiment [5], 0.0102; in [6], -0.00994. The log fold change Tl+ flux was 0.0301 in experiment [7], -0.0092 in experiment [8], 0.0737 in experiment [9] and 0.032 in experiment [10].
Turning to `N#CC(NCc1ccccc1Cl)=C(C#N)NCc1c(F)cccc1Cl`, the log fold change Tl+ flux in experiment [1] was -0.0652; in [2], -0.0209; in [3], -0.0204; in experiment [4] it was -0.171 (active); in experiment [5], -0.129 (active); in [6], -0.2 (active). Further, the log fold change Tl+ flux was -0.262 (active) in experiment [7], -0.0733 in experiment [8], -0.185 (active) in [9] and 0.00197 in experiment [10].
Consider `Cc1c(O)nc2ccccn2c1=O`, for which the log fold change Tl+ flux in [1] was 0.0365; in experiment [2], -0.00065; in [3], 0.0329; in experiment [4] it was 0.00904; in [5] it was 0.0423; in [6], -0.0111. Moreover, the log fold change Tl+ flux in experiment [7] is 0.0248; in [8], 0.00886; in [9], 0.0309; in experiment [10], 0.0209.
In the case of `CCOC(=O)c1cnc(C(F)(F)F)nc1NN=Cc1c(Cl)cccc1Cl`, the log fold change Tl+ flux is -0.0741 in [1]; 0.0122 in [2]; -0.0116 in experiment [3]; 0.00688 in [4]; -0.0599 in experiment [5]; -0.0944 (active) in [6]. The log fold change Tl+ flux in experiment [7] is -0.124 (active); in experiment [8], -0.0798; in experiment [9], -0.0487; in experiment [10], -0.0141.
For `Cc1c(C(=O)CSc2n[nH]c(=O)n2C(C)c2ccccc2)sc2ccc(Cl)cc12` (stereo not given), the log fold change Tl+ flux in experiment [1] was 0.0243; in [2], 0.0267; in [3] it was 0.0136; in experiment [4], -0.00607; in [5], 0.0185; in experiment [6] it was 0.0226. In addition, the log fold change Tl+ flux in experiment [7] is 0.0417; in [8] it was 0.0219; in experiment [9] it was 0.0303; in experiment [10], -0.0119.
Take `Cc1nn(Cc2nnn(CC(=O)NN=Cc3ccc(Cl)cc3)n2)c(C)c1Br`: the log fold change Tl+ flux in experiment [1] is 0.0697; in experiment [2], 0.0216; in [3], 0.00259; in experiment [4], -0.0438; in experiment [5], 0.0569; in experiment [6] it was 0.0224. Further, the log fold change Tl+ flux in [7] was -0.0427; in [8] it was -0.045; in experiment [9], 0.011; in experiment [10], 0.0426.
Take `O=C(O)c1nnn(-c2ccccc2Oc2ccc(Cl)cc2Cl)c1-c1ccccc1`: the log fold change Tl+ flux in [1] is 0.0736; in experiment [2], 0.343 (active); in experiment [3] it was 0.17 (active); in [4], 0.243 (active); in experiment [5], 0.127 (active); in experiment [6], -0.021. In addition, the log fold change Tl+ flux is 0.297 (active) in [7], 0.113 (active) in experiment [8], 0.287 (active) in experiment [9] and 0.0348 in [10].
As for `C1=CC=CC(C2C=CC=CC=C2)C=C1`, the log fold change Tl+ flux was 0.0519 in [1]; 0.0343 in [2]; -0.0453 in experiment [3]; 0.0315 in experiment [4]; -0.0568 in [5]; -0.00176 in experiment [6]. The log fold change Tl+ flux is -0.00852 in [7], -0.000831 in experiment [8], 0.0377 in [9] and -0.0164 in experiment [10].
